The text below walks through data of PubChem BioAssay (EPA / NIEHS).

The nature of assay [1]: BSK_3C_TissueFactor: BioMAP Diversity Plus: 3C Assay for Tissue Factor Biomarker Activity (AID 2282997). As to conditions: BioMAP 3C HUVEC, tissue factor biomarker readout; actives raise or lower the signal. The gist of the method: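 HUVEC, 3C system, 24 h post-dose; Tissue Factor by ELISA; bidirectional fit vs DMSO baseline.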
Assay [2] in a line: BSK_3C_uPAR: BioMAP Diversity Plus: 3C Assay for Urokinase-type plasminogen activator receptor (uPAR) Biomarker Activity (AID 2282998). The settings on record: BioMAP 3C HUVEC, uPAR biomarker ELISA; actives raise or lower the signal. In outline:
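ELISA readout of uPAR on human vascular endothelium (umbilical vein primary cells), taken 24 h after chemical dosing. Increases and decreases are both fitted relative to DMSO vehicle.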
For orientation: In an ELISA, binding on a coated surface is turned into a signal by an enzyme label.

Assay [3] can be described thus: BSK_3C_VCAM1: BioMAP Diversity Plus: 3C Assay for Vascular cell adhesion molecule 1 (VCAM1) Biomarker Activity (AID 2282999). The settings on record: BioMAP 3C HUVEC, VCAM1 ELISA, cytokine-stimulated; actives raise or lower the signal. The gist of the method: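 HUVEC primary cells, 24 h compound exposure; VCAM-1 by ELISA; gain/loss of signal fitted bidirectionally vs DMSO baseline.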

Assay [4] in a line: BSK_4H_Eotaxin3: BioMAP Diversity Plus: 4H Assay for Eotaxin 3 Biomarker Activity (AID 2283000).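 As to outcome: CCL26 protein level quantified by ELISA in parallel with SRB cytotoxicity check.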 The settings on record: primary human endothelial cells (HUVEC); actives raise or lower the signal. In outline:
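Readout is Eotaxin-3 (CCL26) level by ELISA in primary human umbilical vein endothelial cells harvested 24 h after chemical exposure; activity fitted in both directions against DMSO control.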

A short description of assay [5]: BSK_3C_Proliferation: Cell Proliferation Assessment in the BioMAP Diversity Plus: 3C Assay (AID 2283006).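 As to AC50: potency may reflect either rise or fall in cell number versus DMSO.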 The settings on record: primary human endothelial cells (HUVEC). In outline: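 Cells (human umbilical vein endothelial, sub-confluent) receive test chemical; after 48 h they are fixed in 10% trichloroacetic acid, stained with 0.1% SRB and read at 560 nm. Activity is referenced to DMSO, fitting increases and decreases.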

Read-out in assay [6]: E-selectin (Homo sapiens) (UniProt P16581)
Briefly: BSK_3C_Eselectin: BioMAP Diversity Plus: 3C Assay for Eselectin Biomarker Activity (AID 2283015).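 As to outcome: cell surface E-selectin protein quantified by ELISA 24 h after dosing.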 As to conditions: primary human endothelial cells (HUVEC); actives raise or lower the signal. In outline:
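HUVEC, 3C stimulation; compound exposure 24 h; E-selectin by ELISA; gain- or loss-of-signal fitted bidirectionally vs DMSO baseline.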

Read-out in assay [7]: Interleukin-1 alpha (IL1a), IL1A (gene 3552)
Briefly: BSK_BE3C_IL1a: BioMAP Diversity Plus: BE3C Assay for Interleukin-1 alpha (IL1a) Biomarker Activity (AID 2283016). The settings on record: primary human bronchial epithelial cells; actives raise or lower the signal. The gist of the method:
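Signal from IL-1a ELISA, taken 24 h after chemical dosing of human bronchial epithelial cells, is compared with DMSO as baseline using bidirectional curve fitting.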

Read-out in assay [8]: Monocyte Chemoattractant Protein-1 (MCP1), CCL2 (gene 6347)
The experiment in a line: BSK_4H_MCP1: BioMAP Diversity Plus: 4H Assay for Monocyte Chemoattractant Protein-1 (MCP1) Biomarker Activity (AID 2283018). As to conditions: primary human endothelial cells (HUVEC); actives raise or lower the signal. In outline: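 Endothelial cells from umbilical vein were treated with test chemical, then after 24 h MCP-1 levels were quantified by ELISA; endpoint values came from bidirectional fitting with DMSO as baseline of activity.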

Read-out in assay [9]: Human Leukocyte Antigen - DR isotype (HLADR), HLA-DRA (gene 3122)
Briefly: BSK_3C_HLADR: BioMAP Diversity Plus: 3C Assay for Human Leukocyte Antigen - DR isotype (HLADR) Biomarker Activity (AID 2283019).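 As to outcome: ELISA of cell-surface HLA-DR on HUVEC 24 h after dosing.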 The settings on record: primary human endothelial cells (HUVEC); actives raise or lower the signal. In outline:
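HUVEC, 3C stimulation, 24 h post-dose; HLA-DR by ELISA; bidirectional curve fit vs DMSO baseline; gain or loss of signal scored.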

Read-out in assay [10]: Interleukin-8 (IL8), CXCL8 (gene 3576)
The experiment in a line: BSK_3C_IL8: BioMAP Diversity Plus: 3C Assay for Interleukin-8 (IL8) Biomarker Activity (AID 2283020). As to conditions: primary human endothelial cells (HUVEC); actives raise or lower the signal. The gist of the method:
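Endothelial primary cells of human umbilical vein origin are dosed with chemical; after 24 h the IL-8 biomarker is measured by ELISA, and concentration–response is fitted in both directions versus DMSO.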

Read-out in assay [11]: Monokine induced gamma interferon (MIG), CXCL9 (gene 4283)
The experiment in a line: BSK_3C_MIG: BioMAP Diversity Plus: 3C Assay for Monokine induced gamma interferon (MIG) Biomarker Activity (AID 2283021).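 As to AC50: MIG protein level measured by immunoassay in the treated endothelial cultures.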 As to conditions: primary human endothelial cells (HUVEC); actives raise or lower the signal. In outline: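 Endothelial primary cells (human umbilical vein) are dosed with test chemical in the 3C system. MIG levels are measured by ELISA at 24 h and fitted in both directions relative to DMSO.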

Assay [12] in a line: BSK_3C_SRB: Viability Assessment in the BioMAP Diversity Plus: 3C Assay (AID 2283023).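 Also: cells read 24 h after compound dosing; fitted both ways against DMSO so a hit may be signal rise or drop.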 As to conditions: primary human endothelial cells (HUVEC). In outline:
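HUVEC, 24 h post-dose; 10% TCA fix, 0.1% SRB stain, A560 nm. Bidirectional curve fit vs DMSO negative control.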

Read-out in assay [13]: Matrix Metallopeptidase 1 (MMP1), MMP1 (gene 4312)
Briefly: BSK_BE3C_MMP1: BioMAP Diversity Plus: BE3C Assay for Matrix Metallopeptidase 1 (MMP1) Biomarker Activity (AID 2283024). The settings on record: primary human bronchial epithelial cells; actives raise or lower the signal. In outline: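 MMP1 signal, measured by ELISA after a 24 h chemical exposure of human primary bronchial epithelial cells, is analysed with bidirectional fitting using DMSO as negative control.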

Assay [14] can be described thus: BSK_4H_SRB: Viability Assessment in the BioMAP Diversity Plus: 4H Assay (AID 2283027).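 Also: cells exposed to compound for 24 h before staining.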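 As to AC50: curves fitted both ways versus DMSO so AC50 may be loss or gain.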 The settings on record: primary human endothelial cells (HUVEC). The gist of the method:
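HUVEC, 24 h post-dose; 10% TCA fix, 0.1% SRB stain, A560 nm. Total protein = overt cytotoxicity, parallel to biomarker read. Bidirectional fit vs DMSO baseline.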

Assay [15] in a line: BSK_BE3C_SRB: Viability Assessment in the BioMAP Diversity Plus: BE3C Assay (AID 2283028).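 As to AC50: fitted both ways so AC50 may mark signal gain or loss versus DMSO.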 As to conditions: primary human bronchial epithelial cells. The gist of the method:
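Primary human bronchial epithelium; chemical dosing, 24 h; 10% TCA fix, 0.1% SRB stain, A560; bidirectional fit vs DMSO baseline.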

Read-out in assay [16]: Monokine induced gamma interferon (MIG), CXCL9 (gene 4283)
The experiment in a line: BSK_hDFCGF_MIG: BioMAP Diversity Plus: hDFCGF Assay for Monokine induced gamma interferon (MIG) Biomarker Activity (AID 2283063). As to conditions: primary human foreskin fibroblasts; actives raise or lower the signal. In outline:
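Fibroblasts (human foreskin, primary) dosed, 24 h, MIG by ELISA; fit bidirectional vs DMSO.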

Read-out in assay [17]: Matrix Metallopeptidase 1 (MMP1), MMP1 (gene 4312)
The experiment in a line: BSK_hDFCGF_MMP1: BioMAP Diversity Plus: hDFCGF Assay for Matrix Metallopeptidase 1 (MMP1) Biomarker Activity (AID 2283064). As to conditions: primary human foreskin fibroblasts; actives raise or lower the signal. The gist of the method:
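ELISA read-out of MMP1 from human foreskin fibroblasts (primary skin cells), 24 h post-dose. Gain or loss of signal was fitted bidirectionally versus DMSO negative control; cytotoxicity was checked by SRB in parallel cultures.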

Read-out in assay [18]: E-selectin (Homo sapiens) (UniProt P16581)
The experiment in a line: BSK_SAg_Eselectin: BioMAP Diversity Plus: SAg Assay for Eselectin Biomarker Activity (AID 2283091). The settings on record: primary human HUVEC with PBMC; actives raise or lower the signal. In outline: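 E-selectin ELISA readout at 24 h post-dosing in human umbilical vein endothelial cell/PBMC co-culture; gain or loss of signal fitted relative to DMSO baseline.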

Read-out in assay [19]: Interleukin-8 (IL8), CXCL8 (gene 3576)
The experiment in a line: BSK_SAg_IL8: BioMAP Diversity Plus: SAg Assay for Interleukin-8 (IL8) Biomarker Activity (AID 2283094). The settings on record: primary human HUVEC with PBMC; actives raise or lower the signal. In outline: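 Chemicals were dosed onto a human endothelial–PBMC co-culture, and IL-8 was quantified by ELISA after 24 h. Both increases and decreases were fitted relative to DMSO.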

Assay [20] concerns the target Retinoic acid receptor RXR-alpha (Homo sapiens) (UniProt P19793). Briefly: OT_NURR1_NURR1RXRa_0480: Odyssey Thera (OT) 8-hour HEK293T Protein Complementation Assay for Nurr1/retinoid X receptor (RXR) (AID 2283385; active = hit-call score of the fitted dose curve at least 0.9, where 1 is the maximum). The gist of the method:
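Interaction of bait and prey reconstitutes a functional reporter, whose fluorescence was measured in HEK293T cells dosed with compound for 8 hours. Signal gain relative to DMSO defined the single endpoint.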

Records with an inconclusive call do not appear. The source holds several records for some structures; these can differ, active in one and inactive in another. Calls of active or inactive are those of the source. The calls were made as follows, unless noted: active = hit-call score of the fitted dose curve at least 0.9, where 1 is the maximum; inactive = score below 0.9.

The term AC50 denotes the concentration at which the activity in the assay is half-maximal.

E-selectin (Homo sapiens), sequence (P16581 whole entry, looked up): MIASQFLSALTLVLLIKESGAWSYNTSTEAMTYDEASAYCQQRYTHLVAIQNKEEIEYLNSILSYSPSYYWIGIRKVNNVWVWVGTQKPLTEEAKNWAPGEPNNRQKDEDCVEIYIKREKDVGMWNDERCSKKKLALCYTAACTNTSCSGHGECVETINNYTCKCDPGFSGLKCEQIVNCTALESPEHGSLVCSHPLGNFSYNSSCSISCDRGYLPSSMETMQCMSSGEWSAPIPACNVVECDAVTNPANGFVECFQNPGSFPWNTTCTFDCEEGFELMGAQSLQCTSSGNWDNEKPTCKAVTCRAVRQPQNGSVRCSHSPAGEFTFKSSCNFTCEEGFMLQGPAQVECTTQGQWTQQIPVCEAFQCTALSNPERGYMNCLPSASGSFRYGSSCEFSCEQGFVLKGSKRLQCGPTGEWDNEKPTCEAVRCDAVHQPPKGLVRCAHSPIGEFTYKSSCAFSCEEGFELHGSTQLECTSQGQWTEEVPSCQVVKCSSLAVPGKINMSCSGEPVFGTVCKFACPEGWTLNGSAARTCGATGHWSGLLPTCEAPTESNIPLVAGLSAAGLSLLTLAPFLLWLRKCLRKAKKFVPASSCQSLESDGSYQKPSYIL
Retinoic acid receptor RXR-alpha (Homo sapiens), sequence (P19793 whole entry, looked up): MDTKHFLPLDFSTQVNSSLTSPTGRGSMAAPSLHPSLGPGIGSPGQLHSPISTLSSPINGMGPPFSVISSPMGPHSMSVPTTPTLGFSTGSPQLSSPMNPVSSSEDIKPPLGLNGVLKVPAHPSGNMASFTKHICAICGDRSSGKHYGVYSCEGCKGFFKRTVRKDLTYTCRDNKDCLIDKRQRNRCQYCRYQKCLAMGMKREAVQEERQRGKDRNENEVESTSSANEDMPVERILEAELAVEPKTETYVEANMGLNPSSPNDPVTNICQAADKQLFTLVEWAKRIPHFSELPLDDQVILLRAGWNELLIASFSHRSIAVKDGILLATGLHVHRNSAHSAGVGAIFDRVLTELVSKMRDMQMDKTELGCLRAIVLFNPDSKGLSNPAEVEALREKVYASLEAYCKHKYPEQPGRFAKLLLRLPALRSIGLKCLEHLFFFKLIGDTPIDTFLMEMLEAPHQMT

`CCCCCCCCCCCCCCCCCC[N+](C)(C)C`: the concentration at half-maximal activity (AC50) was 5 µM (active) in assay [1]; 1.27 µM (active) in [2]; 6.29 µM (active) in [3]; 1.89 µM (active) in assay [4]; 1.36 µM (active) in assay [5]; 5 µM (active) in assay [6]. For the same compound, the AC50 was 3.8 µM (active) in [7]; 0.664 µM (active) in assay [8]; 1.27 µM (active) in assay [9]; 5 µM (active) in [10]; 7.62 µM (active) in [11]; 1.31 µM (active) in [12]. Moreover, the AC50 in assay [13] is 6.82 µM (active); in assay [14], 1.34 µM (active); in assay [15] it was 3.49 µM (active); in assay [16], 3.28 µM (active); in [17] it was 7.66 µM (active); in assay [18] it was 9.19 µM (active). In addition, the AC50 in [19] was 8.34 µM (active).
Take `Cc1cc(C)c(S(=O)(=O)O)cc1N=Nc1cc(S(=O)(=O)O)c2ccccc2c1O`: the compound was called inactive in assay [20].
In the case of `CN(C)Cc1cc(C(C)(C)C)c(O)c(C(C)(C)C)c1`, the outcome in assay [1], in assay [2], in [3], in [4], in [5] and in assay [6] was inactive. Besides, the outcome in assay [7], in [8], in assay [9], in [10], in assay [11] and in assay [12] was inactive. The outcome in assay [13], in assay [14], in assay [15], in assay [16], in assay [17] and in assay [18] was inactive. The result in assay [19] was inactive. The AC50 in assay [16], in [17], in [18] and in assay [19] was 20 µM (active) throughout.
As for `CCCCC(CC)COC(=O)CS` (centres undefined), the half-maximal activity concentration (AC50) in assay [20] was 50 µM (active).
On to `C=C1CC[C@H]2C[C@@H]1C2(C)C`, for which the result in assay [20] was inactive.
With `Cc1cc(-n2nc3ccc(Cl)cc3n2)c(O)c(C(C)(C)C)c1`, the outcome in assay [1], in assay [2], in assay [3], in assay [4], in [5] and in assay [6] was inactive. For the same compound, the result in assay [7], in [8], in assay [9], in [10], in assay [11] and in assay [13] was inactive. Further, the outcome in assay [14], in assay [15], in assay [16], in assay [17], in assay [18] and in assay [19] was inactive. Further, the AC50 in assay [12] is 0.342 µM (active).
